In PubChem BioAssay AID504452 (The Scripps Research Institute Molecular Screening Center, 2011) one finds activation (% of full agonist control) and activation (% of partial agonist control) data, which are given here for 35 compounds.

The target in this test is Peroxisome proliferator-activated receptor gamma (Homo sapiens) (UniProt P37231). Briefly: PPARg partial agonist activation, primary screen, cell-based, luciferase reporter, luminescence (AID 504452).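 Note: Cos-1 cells carrying PPARgamma and a response element luciferase reporter.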 To be noted: at 5 µM, stronger effect = higher value; activation (% of full agonist control): measured here: relative to full agonist control. Background: In a reporter assay the amount or activity of a reporter protein is the signal.

Activity calls are given as the source filed them. Cut-off read from the data, not from the text of the source: active = activation above about 85%; inactive = the rest.

Sequence of Peroxisome proliferator-activated receptor gamma (Homo sapiens) (P37231 whole entry, looked up): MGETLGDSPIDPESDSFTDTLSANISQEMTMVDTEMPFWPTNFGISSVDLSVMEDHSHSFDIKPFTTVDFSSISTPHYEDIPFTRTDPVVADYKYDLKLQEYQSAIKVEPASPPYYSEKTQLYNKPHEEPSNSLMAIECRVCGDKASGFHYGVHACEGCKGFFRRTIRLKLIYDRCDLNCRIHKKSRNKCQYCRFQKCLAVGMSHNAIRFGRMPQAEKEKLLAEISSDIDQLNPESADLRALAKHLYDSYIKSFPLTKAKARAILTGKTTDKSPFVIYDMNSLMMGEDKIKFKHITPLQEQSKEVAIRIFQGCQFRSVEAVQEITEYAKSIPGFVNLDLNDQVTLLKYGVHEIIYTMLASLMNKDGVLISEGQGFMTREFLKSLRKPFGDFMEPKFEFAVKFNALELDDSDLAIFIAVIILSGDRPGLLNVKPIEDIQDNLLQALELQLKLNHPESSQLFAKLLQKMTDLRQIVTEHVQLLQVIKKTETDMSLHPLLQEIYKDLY

As to `Cc1cccc(NC(=O)CN2C(=O)N/C(=C/c3ccc(-c4cccc(C(=O)O)c4C)o3)C2=O)c1`, the activation (% of full agonist control) amounted to 34.1% and the activation (% of partial agonist control) was 75.5% (inactive).
Take `Cc1cc(N2C(=O)C(=O)/C(=C(/O)c3ccc(F)cc3)C2c2ccc(F)cc2)no1` (stereo not given): the activation (% of full agonist control) was determined as 31.8% and the activation (% of partial agonist control) is 70.3% (inactive).
On to `O=C(CN1CCOC1=O)N1CCCC(N2CCN(c3cccc(C(F)(F)F)c3)CC2)C1` (stereo not given), for which the activation (% of full agonist control) stood at 26.5% and the activation (% of partial agonist control) is 58.8% (inactive).
On to `COc1ccc2c(c1)c(=O)c(C(=O)c1ccc(C)cc1)cn2CC(=O)Nc1ccc(F)cc1`, for which the activation (% of full agonist control) is 45% and the activation (% of partial agonist control) was 99.5% (active).
For the compound `CCC(=O)Nc1nonc1-c1nc2ccccc2n1Cc1cccc2ccccc12`, the activation (% of full agonist control) turned out to be 25.1% and the activation (% of partial agonist control) is 55.5% (inactive).
Taken in the same sequence, the figures for `Cc1ccc2cc(CN(Cc3ccccc3)Cc3nnnn3C3CCCC3)c(=O)[nH]c2c1` were 39.2% and 86.8% (active).
As for `COc1ccc(-n2c3c(cc(C(=O)NNc4ccccc4C)c2=O)C(=O)CC(C)(C)C3)cc1`, the activation (% of full agonist control) was 32.7% and the activation (% of partial agonist control) was 72.5% (inactive).
Turning to `COc1ccc(CNC(=O)Cn2c(=O)n(CCC(=O)N3CCCCC3)c(=O)c3sccc32)cc1`, the activation (% of full agonist control) stood at 46.4% and the activation (% of partial agonist control) was 103% (active).
As for `COc1ccccc1-n1cc(C(=O)c2cc(Cl)ccc2O)cc(C#N)c1=O`, the activation (% of full agonist control) turned out to be 44.9% and the activation (% of partial agonist control) is 99.4% (active).
As for `Cn1nc(-c2ccccc2)c(CO)c1Oc1cccc(C(F)(F)F)c1`, the activation (% of full agonist control) was determined as 30.3% and the activation (% of partial agonist control) was 67% (inactive).
On to `COc1cccc(Cn2nc3c4cc(F)ccc4n(Cc4ccc(F)cc4)cc-3c2=O)c1`, for which the activation (% of full agonist control) stood at 38.8% and the activation (% of partial agonist control) is 85.9% (active).
Take `O=C(OCC1OC(Oc2ccc(O)cc2)C(O)C(O)C1O)c1ccccc1` (stereo not given): the activation (% of full agonist control) was determined as 9.83% and the activation (% of partial agonist control) was 21.8% (inactive).
As for `CCOC(=O)/C=c1\s/c(=C\c2ccc3cc(OC)ccc3c2)c(=O)n1CC(=O)NCC1CCCO1` (stereo not given), the activation (% of full agonist control) amounted to 28.6% and the activation (% of partial agonist control) was 63.3% (inactive).
`CC(=O)c1ccc(N2CCN(C(=O)C3CCCN(S(=O)(=O)c4cnc[nH]4)C3)CC2)cc1` (stereo not given): the activation (% of full agonist control) amounted to 25.1% and the activation (% of partial agonist control) was 55.5% (inactive).
Take `O=C(CN1C(=O)/C(=C/c2ccccc2F)Sc2ccccc21)NCC1CCCO1` (stereo not given): the activation (% of full agonist control) is 35% and the activation (% of partial agonist control) is 77.5% (inactive).
As to `Cc1ccc(C(=O)N2NC(c3ccccc3F)C3C(=O)N(c4cccc(C)c4)C(=O)C32)cc1` (stereo not given), the activation (% of full agonist control) was found to be 33.4% and the activation (% of partial agonist control) was 73.8% (inactive).
With `O=C(Cn1c(=O)c(=O)n(Cc2ccccc2)c2ccc(Cl)cc21)Nc1cccc(F)c1`, the activation (% of full agonist control) is 25.4% and the activation (% of partial agonist control) is 56.2% (inactive).
For `O=c1c([N+](=O)[O-])c(NCCN2CCCCCC2)c2ccccc2n1-c1ccccc1` the same measures were 15.8% and 34.9% (inactive).
Turning to `COc1ccc(N(CC(=O)N2c3ccccc3CC2C)S(=O)(=O)c2c(C)nn(C)c2C)cc1` (stereo not given), the activation (% of full agonist control) was determined as 32.3% and the activation (% of partial agonist control) is 71.5% (inactive).
`Cc1ccc2nc(N3C(=O)C(O)=C(C(=O)c4ccco4)C3c3cccc(O)c3)sc2c1` (stereo not given): the activation (% of full agonist control) stood at 46.7% and the activation (% of partial agonist control) was 103% (active).
On to `O=C(Nc1ccccc1Cl)C(=O)c1cn(CC(=O)N2CCOCC2)c2ccccc12`, for which the activation (% of full agonist control) was determined as 50.5% and the activation (% of partial agonist control) is 112% (active).
Consider `CN1C(=O)COc2ccc(C(=O)c3oc4ccccc4c3-c3cnc4c(c3)COc3ccccc3-4)cc21`, for which the activation (% of full agonist control) came to 8.28% and the activation (% of partial agonist control) is 18.3% (inactive).
Taken in the same sequence, the figures for `O=C(Nc1c(C(=O)Nc2ccc3c(c2)OCCO3)cnn1-c1ccccc1Cl)c1ccco1` were 47.5% and 105% (active).
In the case of `Cc1nc2ccccn2c1/C(O)=C1\C(=O)C(=O)N(CCN2CCOCC2)C1c1ccncc1` (stereo not given), the activation (% of full agonist control) stood at 26.2% and the activation (% of partial agonist control) was 58.1% (inactive).
For the compound `N=c1c(C(=O)NCCc2ccccc2)cc2c(=O)n3ccccc3nc2n1CC1CCCO1` (stereo not given), the activation (% of full agonist control) was found to be 34.6% and the activation (% of partial agonist control) is 76.7% (inactive).
Consider `Cc1ccc(O)c(C(=O)c2cc(C#N)c(=O)n(C(C)c3ccccc3)c2)c1` (stereo not given), for which the activation (% of full agonist control) was determined as 33.3% and the activation (% of partial agonist control) was 73.7% (inactive).
On to `O=C(CSc1nnc(Cc2cc(=O)[nH]c(=O)[nH]2)n1-c1ccc(Cl)cc1)N1CCc2ccccc21`, for which the activation (% of full agonist control) is 46.6% and the activation (% of partial agonist control) was 103% (active).
Take `O=C(NC(Cc1c[nH]c2ccccc12)C(=O)O)/C(=C/c1ccc(F)cc1)NC(=O)c1ccccc1` (stereo not given): the activation (% of full agonist control) came out at 32.2% and the activation (% of partial agonist control) is 71.2% (inactive).
Regarding `O=C(COc1coc(CN2CCc3ccccc3C2)cc1=O)Nc1ccc(F)cc1F`, the activation (% of full agonist control) was 44.3% and the activation (% of partial agonist control) is 98.2% (active).
As for `COc1ccc(CN(C)C(=O)[C@H](Cc2ccccc2)NC(=O)c2ccco2)c(OC)c1`, the activation (% of full agonist control) stood at 32.8% and the activation (% of partial agonist control) was 72.7% (inactive).
Taken in the same sequence, the figures for `COc1cccc(C2CC(=O)N3CN(c4ccccc4F)CSC3=C2C#N)c1` (stereo not given) were 31.6% and 69.9% (inactive).
Consider `O=C(NCCCn1ccnc1)C(=O)NCC(c1cccnc1)N1CCN(c2ccc(F)cc2)CC1` (stereo not given), for which the activation (% of full agonist control) amounted to 31.2% and the activation (% of partial agonist control) was 69% (inactive).
With `Cc1cc(C)c2nc(N3C(=O)C(O)=C(C(=O)c4ccco4)C3c3cccc(O)c3)sc2c1` (stereo not given), the activation (% of full agonist control) was 29% and the activation (% of partial agonist control) is 64.1% (inactive).
As to `Cc1cc(N2C(=O)C(O)=C(C(=O)c3ccco3)C2c2cccc(Oc3ccccc3)c2)no1` (stereo not given), the activation (% of full agonist control) is 32.2% and the activation (% of partial agonist control) was 71.3% (inactive).
For `COc1cc(/C=C(\NC(=O)c2ccccc2)C(=O)NC(C(=O)O)c2ccccc2)cc(OC)c1OC` (stereo not given) the same measures were 39.8% and 88% (active).
